Source: PubChem BioAssay AID1159580 (chemical genetic matrix, 2015)
The whole screen tested about 5,500 compounds, of which about 2,000 (36%) were called active. About 18% were inconclusive and are not listed. No stated cut-off is given here; in the data, active means normalized growth mostly below about 0.91 (no sharp cut-off); inconclusive means no clear call, values can overlap the other calls; inactive means mostly above about 0.92. The list shows a part of the results.

Assay: chemical genetic growth profiling, strain panel (AID 1159580);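 further: tested at 20 µM; growth read once vehicle control cultures reached saturation at 30 °C; 1 = growth at the plate median or of vehicle wells; lower values mean less growth of the strain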
Details: growth OD

Measured: normalized growth

OCC(O)Cc1ccc2c(c1)OCO2 (centres undefined)
inactive: S. cerevisiae deletion strains, locus YJR043C, strain POL32, active compounds read low 0.995 | S. cerevisiae deletion strains, locus YJR075W, strain HOC1, active compounds read low 0.984 | S. cerevisiae deletion strains, locus YKL009W, strain mrt4, active compounds read low 1 | S. cerevisiae deletion strains, locus YKL068W, active compounds read low 1 | S. cerevisiae deletion strains, locus YKL085W, strain MDH1 (second series), active compounds read low 1.03 | S. cerevisiae deletion strains, locus YKL085W, strain MDH1, active compounds read low 1.03 | S. cerevisiae deletion strains, locus YKL160W, strain elf1, active compounds read low 1 | S. cerevisiae deletion strains, locus YKL190W, strain CNB1, active compounds read low 1.02 | S. cerevisiae deletion strains, locus YKR001C, strain vps1, active compounds read low 0.999 | S. cerevisiae deletion strains, locus YKR026C, strain gcn3, active compounds read low 0.989 | S. cerevisiae deletion strains, locus YKR091W, strain srl3, active compounds read low 1 | S. cerevisiae deletion strains, locus YLL001W, strain dnm1, active compounds read low 1 | S. cerevisiae deletion strains, locus YLL026W, active compounds read low 0.997 | S. cerevisiae deletion strains, locus YLL041C, strain sdh2, active compounds read low 0.994 | S. cerevisiae deletion strains, locus YLR027C, strain aat2, active compounds read low 0.976 | S. cerevisiae deletion strains, locus YLR039C, strain RIC1, active compounds read low 1.03 | S. cerevisiae deletion strains, locus YLR058C, strain SHM2, active compounds read low 1.02 | S. cerevisiae deletion strains, locus YLR102C, strain apc9, active compounds read low 1 | S. cerevisiae deletion strains, locus YLR221C, strain rsa3, active compounds read low 0.997 | S. cerevisiae deletion strains, locus YLR258W, strain gsy2, active compounds read low 1.01 | S. cerevisiae deletion strains, locus YLR262C, strain YPT6 (second series), active compounds read low 1.01 | S. cerevisiae deletion strains, locus YLR262C, strain YPT6, active compounds read low 1.06 | S. cerevisiae deletion strains, locus YLR268W, strain sec22, active compounds read low 1 | S. cerevisiae deletion strains, locus YLR320W, strain mms22, active compounds read low 0.983 | S. cerevisiae deletion strains, locus YLR330W, strain CHS5, active compounds read low 1.01 | S. cerevisiae deletion strains, locus YLR342W, strain FKS1 (second series), active compounds read low 0.99 | S. cerevisiae deletion strains, locus YLR342W, strain FKS1, active compounds read low 0.992 | S. cerevisiae deletion strains, locus YLR357W, strain rsc2, active compounds read low 0.973 | S. cerevisiae deletion strains, locus YLR370C, strain arc18, active compounds read low 1 | S. cerevisiae deletion strains, locus YLR371W, strain rom2, active compounds read low 0.989 | S. cerevisiae deletion strains, locus YLR384C, strain iki3, active compounds read low 0.992 | S. cerevisiae deletion strains, locus YLR418C, strain cdc73, active compounds read low 1.02 | S. cerevisiae deletion strains, locus YML016C, strain PPZ1, active compounds read low 1.01 | S. cerevisiae deletion strains, locus YML032C, strain rad52, active compounds read low 0.989 | S. cerevisiae deletion strains, locus YML120C, strain ndi1, active compounds read low 0.995 | S. cerevisiae deletion strains, locus YML124C, strain tub3, active compounds read low 0.996 | S. cerevisiae deletion strains, locus YMR058W, strain fet3, active compounds read low 1.01 | S. cerevisiae deletion strains, locus YMR078C, strain ctf18, active compounds read low 0.99 | S. cerevisiae deletion strains, locus YMR125W, strain sto1, active compounds read low 0.997 | S. cerevisiae deletion strains, locus YMR129W, active compounds read low 0.994 | S. cerevisiae deletion strains, locus YMR205C, strain PFK2, active compounds read low 0.981 | S. cerevisiae deletion strains, locus YMR223W, strain ubp8, active compounds read low 0.987 | S. cerevisiae deletion strains, locus YMR231W, strain pep5, active compounds read low 0.996 | S. cerevisiae deletion strains, locus YMR263W, strain SAP30, active compounds read low 1.03 | S. cerevisiae deletion strains, locus YMR307W, strain GAS1, active compounds read low 0.956 | S. cerevisiae deletion strains, locus YNL067W, strain RPL9B, active compounds read low 1.03 | S. cerevisiae deletion strains, locus YNL071W, strain lat1, active compounds read low 1.01 | S. cerevisiae deletion strains, locus YNL128W, strain TEP1, active compounds read low 1.02 | S. cerevisiae deletion strains, locus YNL153C, strain GIM3, active compounds read low 1.03 | S. cerevisiae deletion strains, locus YNL209W, strain ssb2, active compounds read low 1.02 | S. cerevisiae deletion strains, locus YNL233W, strain BNI4, active compounds read low 1.04 | S. cerevisiae deletion strains, locus YNL248C, strain rpa49, active compounds read low 0.979 | S. cerevisiae deletion strains, locus YNL250W, strain rad50, active compounds read low 1.01 | S. cerevisiae deletion strains, locus YNL271C, strain bni1, active compounds read low 0.996 | S. cerevisiae deletion strains, locus YNL298W, strain CLA4, active compounds read low 1.01 | S. cerevisiae deletion strains, locus YNL307C, strain MCK1, active compounds read low 0.999 | S. cerevisiae deletion strains, locus YNL322C, strain KRE1 (second series), active compounds read low 1 | S. cerevisiae deletion strains, locus YNL322C, strain KRE1, active compounds read low 1.01 | S. cerevisiae deletion strains, locus YNR049C, strain mso1, active compounds read low 0.989 | S. cerevisiae deletion strains, locus YNR052C, strain pop2, active compounds read low 0.989 | S. cerevisiae deletion strains, locus YOL006C, strain TOP1, active compounds read low 1.07 | S. cerevisiae deletion strains, locus YOL012C, strain htz1 0.853 | S. cerevisiae deletion strains, locus YOL147C, strain pex11, active compounds read low 1 | S. cerevisiae deletion strains, locus YOR001W, strain rrp6, active compounds read low 0.985 | S. cerevisiae deletion strains, locus YOR061W, strain CKA2, active compounds read low 1.02 | S. cerevisiae deletion strains, locus YOR069W, strain VPS5, active compounds read low 1 | S. cerevisiae deletion strains, locus YOR070C, strain gyp1, active compounds read low 1 | S. cerevisiae deletion strains, locus YOR080W, strain dia2, active compounds read low 0.988 | S. cerevisiae deletion strains, locus YOR083W, strain WHI5, active compounds read low 1 | S. cerevisiae deletion strains, locus YOR106W, strain vam3, active compounds read low 1.03 | S. cerevisiae deletion strains, locus YOR136W, strain idh2, active compounds read low 0.993 | S. cerevisiae deletion strains, locus YOR144C, strain elg1, active compounds read low 0.997 | S. cerevisiae deletion strains, locus YOR184W, strain ser1, active compounds read low 0.99 | S. cerevisiae deletion strains, locus YOR265W, strain rbl2, active compounds read low 1 | S. cerevisiae deletion strains, locus YOR270C, strain vph1, active compounds read low 1.03 | S. cerevisiae deletion strains, locus YOR290C, strain snf2, active compounds read low 1.01 | S. cerevisiae deletion strains, locus YOR316C, strain cot1, active compounds read low 0.997 | S. cerevisiae deletion strains, locus YPL051W, strain arl3, active compounds read low 1 | S. cerevisiae deletion strains, locus YPL055C, strain LGE1, active compounds read low 1.06 | S. cerevisiae deletion strains, locus YPL078C, strain atp4, active compounds read low 1.02 | S. cerevisiae deletion strains, locus YPL106C, strain sse1, active compounds read low 0.979 | S. cerevisiae deletion strains, locus YPL240C, strain hsp82, active compounds read low 1 | S. cerevisiae deletion strains, locus YPL241C, strain CIN2, active compounds read low 1.01 | S. cerevisiae deletion strains, locus YPR119W, strain clb2, active compounds read low 0.995 | S. cerevisiae deletion strains, locus YPR141C, strain kar3, active compounds read low 0.997 | S. cerevisiae deletion strains, locus YPR163C, strain tif3, active compounds read low 0.992 | S. cerevisiae deletion strains, locus YPR167C, strain met16, active compounds read low 0.996 | S. cerevisiae deletion strains, strain wtn01, active compounds read low 0.997 | S. cerevisiae strains, strain wild type, active compounds read low 1.01
